Values without a mark were called inactive. Results filed as inconclusive are left out. The source made the active and inactive calls. Unless noted, calls come from the whole dose curve; as a rule, active = well fitted curve in either direction with a large enough effect (not every such curve was filed as active); inconclusive = small, poorly fitted or top-dose-only effect, or another doubt; inactive = flat fitted curve, though single readings scatter.
Tests used:
[1] = biological target: Lysosomal acid glucosylceramidase (Homo sapiens) (UniProt P04062); assay: Glucocerebrosidase-p2 (AID 348; in the data active = potency below about 10 µM; note: potency is the fitted concentration of half-maximal effect); conditions: purified GBA, blue fluorogenic substrate, 40 min
In short: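 Normal human glucocerebrosidase (0.2 nM) with blue fluorogenic substrate (80 uM final) in citrate/phosphate pH 5.9 with 10mM sodium taurocholate, 0.01% tween-20; 40 min RT, NaOH/glycine stop; fluorescence Ex 365/Em 440; AC50 from a titration from 0.6 nM upwards.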

[2] = biological target: Cytochrome P450 1A2 (Homo sapiens) (UniProt P05177); assay: p450-cyp1a2 (AID 410; calls by dose curve; note: potency is the fitted concentration of half-maximal effect); conditions: recombinant CYP1A2, luciferin-ME demethylation, luminescence; series mostly up to 57 µM
In short: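 20nM CYP1A2, 100uM Luciferin-ME (=Km), 100mM KPO4; cpd 10 min RT; +NADPH regen, 60 min RT; stop/detect 20 min; luminescence. Normalized to furafylline 57 uM = full inhibition.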

[3] = NFAT Signaling Pathway (AID 444); conditions: Jurkat NFAT-bla M1, carbachol, beta-lactamase ratio, 5 h; at 7.69 µM (top of the series) unless noted;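 note: carbachol stimulus at about its EC50 of 1 µM final; % is set by controls: 0 for no effect and ±100 for the full control effect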
In short: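 Jurkat cells carrying an NFAT-driven β-lactamase reporter and co-transfected muscarinic M1 receptor were treated with compound plus carbachol (1 uM final, an EC50 level) for 5 h at 37 °C. CCF4 loading followed for 1 h at RT; 460/530 nm ratio gave %activity.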

[4] = Stat Signaling Pathway (AID 446); conditions: ME-180 SIE beta-lactamase reporter, IL-6 stimulated, 5 h; at 7.69 µM (top of the series) unless noted;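 note: ME-180 cervical cancer cells given 40 pM IL-6 alongside compound; SIE-controlled beta-lactamase reporter measured as 460/530 nm FRET emission ratio; % is set by controls: 0 for no effect and ±100 for the full control effect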
In short: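 Compound effects on IL-6-induced STAT reporter activity were measured in ME-180 cells. After overnight culture, cells were co-treated with 40 pM IL-6 for 5 hrs before beta-lactamase substrate loading at room temperature.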

[5] = biological target: Glucocorticoid receptor (Homo sapiens) (UniProt P04150); assay: GR-GFP Redistribution (AID 450;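 active = compounds whose dose series gives a full or clear partial fitted curve of increased nuclear translocation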; note: potency is the fitted concentration of half-maximal effect); conditions: U2OS GR-GFP nuclear translocation, laser cytometry, 2 h
[6] = biological target: Glucocorticoid receptor (Homo sapiens) (UniProt P04150); assay: GR-EFC Redistribution (AID 451; calls by dose curve; note: potency is the fitted concentration of half-maximal effect); conditions: CHO-K1 GR-EFC translocation, beta-gal luminescence, 2 h
In short: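 CHO-K1 cells stably expressing nuclear-localized β-gal enzyme acceptor and GR fused C-terminally to the enzyme donor fragment; ligand-driven nuclear translocation restores β-gal by complementation. Compounds titrated up to 46 uM final, 2 h at 37 °C; luminescence read.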

[7] = biological target: Mitogen-activated protein kinase 10 (Mus musculus) (UniProt Q61831); assay: JNK3 AlphaScreen Assay (AID 530); conditions: JNK3 lysate, c-Jun phosphorylation; series mostly up to 57.1 µM;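 note: kinase came from lysate of stimulated human HepG2 cells; signal reports phosphorylation of biotinylated GST-cJun 1-79 at Ser73 with 10 µM ATP; % is set by controls: 0 for no effect and ±100 for the full control effect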
In short: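 Biotinylated GST-cJun(1-79) served as substrate for JNK3 in HepG2 lysates stimulated with IL-1beta and TNF-alpha. ATP was 10 uM final, pH 7.6. Ser73 phosphorylation was quantified by AlphaScreen (680 nm excitation).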

[8] = biological target: 3',5'-cyclic-AMP phosphodiesterase 4B (Homo sapiens) (UniProt Q07343); assay: qHTS Assay for Inhibitors of PDE-IV (AID 607; active = well fitted activation curve with a large enough effect in the main read-out, with a control signal flat, not every such curve was filed as active; note: % of control where 0% means no effect); conditions: HEK293 ACTOne CNG channel cells, membrane potential fluorescence; series mostly up to 22.9 µM
In short: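 ACTOne HEK293 cells carry a modified cAMP-gated CNG channel and express endogenous PDE4; plated 1000 cells/well, compounds up to 22.9 uM final. Membrane-potential dye fluorescence (ex 535/em 590) was read; parental cells received 10 uM forskolin + 100 uM RO 20-1724.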

[9] = biological target: Cytochrome P450 2C9 (Homo sapiens) (UniProt P11712); assay: qHTS Assay for Inhibitors and Substrates of Cytochrome P450 2C9 (AID 883; active = well fitted curve in the direction sought with a large enough effect; an effect the other way counts as inactive or inconclusive; note: % is set by controls: 0 for no effect and ±100 for the full control effect; nearly all actives have a fitted effect of over 60% in size); conditions: recombinant CYP2C9, luciferin-H luminescence, 60 min; series mostly up to 57.1 µM
In short: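 CYP2C9 deoxyluciferin hydroxylation, 37C, 60 min with NADPH regeneration; 10nM enzyme, 100uM Luciferin-H (KM). Glo detection reagent stopped reaction; luminescence normalized to sulphaphenazole (57uM) full inhibition.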

[10] = biological target: Cytochrome P450 3A4 (Homo sapiens) (UniProt P08684); assay: qHTS Assay for Activators of Cytochrome P450 3A4 (AID 885; active = well fitted curve in the direction sought with a large enough effect; an effect the other way counts as inactive or inconclusive; note: nearly all actives have a fitted effect of over 65% in size; note: potency is the fitted concentration of half-maximal effect); conditions: recombinant CYP3A4, Luciferin-PPXE luminescence, 60 min; series mostly up to 57.1 µM
In short: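 CYP3A4 activity: Luciferin-PPXE O-dealkylation, 25uM substrate, 200mM KPO4, RT throughout. Read-out is luciferase luminescence; higher values reflect activation.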

[11] = Confirmation and Secondary Assay for Modulators of Hemoglobin Beta Chain Splicing at IVS2 654 locus (AID 910; active = well fitted curve in the direction sought with a large enough effect; an effect the other way counts as inactive or inconclusive;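 note: per-well total GFP intensity by laser scanning cytometry after 2-day treatment; % of control where 0% means no effect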); conditions: HeLa EGFP-654 splicing reporter, GFP fluorescence, 48 h; series mostly up to 38.3 µM
In short: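 HeLa cells stably carrying EGFP interrupted by mutant beta-globin IVS2-654 intron (CMV-driven) were treated with compound for 2 days at 37C; corrected splicing was scored as total peak GFP intensity per well (488 nm excitation, 500-520 nm emission).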

[12] = Confirmation and Secondary Assay for Modulators of Hemoglobin Beta Chain Splicing at IVS2 705 locus (AID 930; active = well fitted curve in the direction sought with a large enough effect; an effect the other way counts as inactive or inconclusive;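 note: HeLa cells stably expressing the EGFP-705 splicing reporter; GFP fluorescence per well restored by corrected splicing of the IVS2-705 intron in EGFP; % of control where 0% means no effect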); conditions: HeLa EGFP-705 splicing reporter, GFP fluorescence, 48 h; series mostly up to 38.3 µM
In short: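 Fluorescence gain (488 nm laser, 500-520 nm PMT) reflects restored correct splicing of a mutant IVS2-705 intron inside EGFP in stably transfected HeLa cells after 2-day compound treatment.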

[13] = Primary qHTS for small molecule stabilizers of the endoplasmic reticulum resident proteome: Secreted ER Calcium Modulated Protein (SERCaMP) assay (AID 1508630; active = well fitted curve in the direction sought with a large enough effect; an effect the other way counts as inactive or inconclusive; note: % is set by controls: 0 for no effect and ±100 for the full control effect); conditions: SH-SY5Y GLuc-SERCaMP (Gaussia luciferase released on ER calcium loss) secretion, thapsigargin, luminescence; series mostly up to 38.4 µM
In short: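 The SH-SY5Y reporter protocol was run at 3 concentrations up to 38.3 uM (primary) or 11 concentrations (follow-up): 16 h compound, 100 nM thapsigargin for 4 h, then extracellular luciferase luminescence.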

[14] = biological target: Cytochrome P450 2C19 (Homo sapiens) (UniProt P33261); assay: qHTS Assay for Inhibitors and Substrates of Cytochrome P450 2C19 (AID 899; active = well fitted curve in the direction sought with a large enough effect; an effect the other way counts as inactive or inconclusive; note: nearly all actives have a fitted effect of over 60% in size; note: potency is the fitted concentration of half-maximal effect); conditions: recombinant CYP2C19, luciferin-H EGE luminescence; series mostly up to 57.1 µM
In short: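 In 50mM KPO4, the reaction held 5nM enzyme and KM-level (10uM) Luciferin-H EGE; it ran 60 min at 37C after NADPH regeneration and a 10 min compound preincubation. Luminescence values were scaled to 57uM ketoconazole as complete inhibition.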

[15] = AP1 Signaling Pathway (AID 357); conditions: ME-180 AP-1-bla reporter, EGF-induced, beta-lactamase ratio, 5 h; at 7.69 µM (top of the series) unless noted
In short: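 First, ME-180 AP-1-bla cells were cultured overnight at 37 °C in low-serum Opti-MEM. Next, titrated compounds with EC50 EGF were incubated 5 hours. Finally, CCF4 was added for 2.5 hours and the 460/530 nm ratio recorded.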

[16] = qHTS Assay for Identification of Small Molecule Agonists for Hypoxia Response Element Signaling Pathway (AID 914; active = well fitted activation curve with a large enough effect in the signal ratio, with a control signal flat, not every such curve was filed as active; the % refers to the signal ratio; note: % of control where 0% means no effect); conditions: ME-180 (cervical carcinoma) HRE-bla reporter, beta-lactamase ratio, CoCl2, 17 h; activation: hits give high values
In short: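 A beta-lactamase reporter under hypoxia response element control in ME-180 cells served as the system. Compound titrations plus EC50 CoCl2 ran 17 h at 37 degrees Celsius; AC50 values were fitted from %Activity.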

[17] = biological target: Cytochrome P450 3A4 (Homo sapiens) (UniProt P08684); assay: qHTS Assay for Inhibitors and Substrates of Cytochrome P450 3A4 (AID 884; active = well fitted curve in the direction sought with a large enough effect; an effect the other way counts as inactive or inconclusive; note: % is set by controls: 0 for no effect and ±100 for the full control effect; nearly all actives have a fitted effect of over 50% in size); conditions: recombinant CYP3A4, Luciferin-PPXE luminescence; series mostly up to 57.1 µM
In short: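 Luminescent readout of luciferin produced by CYP3A4 (20 nM) dealkylation of Luciferin-PPXE, 25 uM (its KM). NADPH-driven reaction ran 60 min at RT after 10 min compound preincubation; data scaled to 57 uM ketoconazole as 100% inhibition.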

Sequence of Cytochrome P450 1A2 (Homo sapiens) (P05177 whole entry, looked up): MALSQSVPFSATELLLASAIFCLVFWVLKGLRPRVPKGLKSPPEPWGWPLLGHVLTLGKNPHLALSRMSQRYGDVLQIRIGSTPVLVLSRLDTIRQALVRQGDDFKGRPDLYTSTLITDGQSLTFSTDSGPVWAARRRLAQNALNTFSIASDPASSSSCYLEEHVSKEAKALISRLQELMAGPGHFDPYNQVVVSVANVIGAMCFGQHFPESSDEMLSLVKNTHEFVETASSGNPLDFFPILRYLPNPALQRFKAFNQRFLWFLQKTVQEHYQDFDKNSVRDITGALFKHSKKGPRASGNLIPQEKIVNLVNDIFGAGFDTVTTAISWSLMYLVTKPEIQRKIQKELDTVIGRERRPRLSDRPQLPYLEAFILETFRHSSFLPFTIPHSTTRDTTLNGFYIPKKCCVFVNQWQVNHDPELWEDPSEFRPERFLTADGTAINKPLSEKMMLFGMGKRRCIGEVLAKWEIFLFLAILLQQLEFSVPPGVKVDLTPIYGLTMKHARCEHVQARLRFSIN
Sequence of Lysosomal acid glucosylceramidase (Homo sapiens) (P04062 whole entry, looked up): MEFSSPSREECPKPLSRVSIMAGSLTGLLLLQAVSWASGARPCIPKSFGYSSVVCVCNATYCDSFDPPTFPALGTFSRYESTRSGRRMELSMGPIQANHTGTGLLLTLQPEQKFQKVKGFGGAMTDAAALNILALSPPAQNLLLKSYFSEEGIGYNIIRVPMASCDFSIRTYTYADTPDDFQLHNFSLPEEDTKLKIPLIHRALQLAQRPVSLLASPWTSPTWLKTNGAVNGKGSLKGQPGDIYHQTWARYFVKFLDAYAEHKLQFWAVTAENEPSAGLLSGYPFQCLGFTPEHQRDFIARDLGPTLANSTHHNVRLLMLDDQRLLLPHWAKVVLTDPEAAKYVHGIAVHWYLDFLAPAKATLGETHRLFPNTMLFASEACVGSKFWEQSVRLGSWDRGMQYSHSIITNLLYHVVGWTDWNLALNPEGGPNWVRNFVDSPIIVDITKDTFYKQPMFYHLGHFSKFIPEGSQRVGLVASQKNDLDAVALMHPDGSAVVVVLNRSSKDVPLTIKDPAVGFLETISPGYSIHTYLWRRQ
Sequence of Glucocorticoid receptor (Homo sapiens) (P04150 whole entry, looked up, the tested form may be a part): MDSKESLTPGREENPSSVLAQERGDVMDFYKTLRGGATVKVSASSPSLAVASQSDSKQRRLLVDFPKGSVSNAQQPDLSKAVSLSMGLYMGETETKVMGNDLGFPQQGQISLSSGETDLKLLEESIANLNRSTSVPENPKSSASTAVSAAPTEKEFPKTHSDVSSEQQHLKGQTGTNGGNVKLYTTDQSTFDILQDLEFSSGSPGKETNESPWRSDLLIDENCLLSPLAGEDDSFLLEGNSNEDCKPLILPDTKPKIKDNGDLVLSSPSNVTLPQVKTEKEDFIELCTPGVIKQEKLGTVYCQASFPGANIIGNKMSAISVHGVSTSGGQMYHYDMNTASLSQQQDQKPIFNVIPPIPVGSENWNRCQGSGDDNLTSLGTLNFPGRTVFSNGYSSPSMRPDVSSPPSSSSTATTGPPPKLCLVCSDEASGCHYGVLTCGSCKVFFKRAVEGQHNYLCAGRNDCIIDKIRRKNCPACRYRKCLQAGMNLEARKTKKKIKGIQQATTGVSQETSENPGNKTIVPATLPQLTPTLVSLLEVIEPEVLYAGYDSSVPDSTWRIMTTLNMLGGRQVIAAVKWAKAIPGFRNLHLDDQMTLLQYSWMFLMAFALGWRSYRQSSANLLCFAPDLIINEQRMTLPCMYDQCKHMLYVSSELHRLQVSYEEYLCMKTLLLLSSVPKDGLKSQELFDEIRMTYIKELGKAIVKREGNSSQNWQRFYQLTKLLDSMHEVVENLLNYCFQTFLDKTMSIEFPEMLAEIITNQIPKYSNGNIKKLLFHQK
Sequence of 3',5'-cyclic-AMP phosphodiesterase 4B (Homo sapiens) (Q07343 whole entry, looked up): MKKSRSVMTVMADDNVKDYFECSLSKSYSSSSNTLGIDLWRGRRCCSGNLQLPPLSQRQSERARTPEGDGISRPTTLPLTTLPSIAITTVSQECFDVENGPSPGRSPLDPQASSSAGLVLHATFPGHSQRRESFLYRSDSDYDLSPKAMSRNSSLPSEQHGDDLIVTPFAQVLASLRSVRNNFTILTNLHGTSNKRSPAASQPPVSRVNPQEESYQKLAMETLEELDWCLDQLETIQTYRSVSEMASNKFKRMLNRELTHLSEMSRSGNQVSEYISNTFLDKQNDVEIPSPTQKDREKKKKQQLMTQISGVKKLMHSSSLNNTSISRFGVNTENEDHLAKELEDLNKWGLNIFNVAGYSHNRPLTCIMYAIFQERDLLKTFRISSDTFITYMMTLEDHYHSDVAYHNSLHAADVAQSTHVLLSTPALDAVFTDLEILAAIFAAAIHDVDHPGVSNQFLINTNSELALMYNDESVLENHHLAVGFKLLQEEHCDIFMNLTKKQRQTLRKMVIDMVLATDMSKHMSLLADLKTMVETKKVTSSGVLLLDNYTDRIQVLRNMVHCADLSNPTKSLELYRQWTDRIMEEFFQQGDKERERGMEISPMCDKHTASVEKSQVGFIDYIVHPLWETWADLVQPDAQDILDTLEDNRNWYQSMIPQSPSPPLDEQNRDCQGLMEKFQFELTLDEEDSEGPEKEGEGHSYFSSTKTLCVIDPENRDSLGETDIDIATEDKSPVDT
Sequence of Cytochrome P450 3A4 (Homo sapiens) (P08684 whole entry, looked up): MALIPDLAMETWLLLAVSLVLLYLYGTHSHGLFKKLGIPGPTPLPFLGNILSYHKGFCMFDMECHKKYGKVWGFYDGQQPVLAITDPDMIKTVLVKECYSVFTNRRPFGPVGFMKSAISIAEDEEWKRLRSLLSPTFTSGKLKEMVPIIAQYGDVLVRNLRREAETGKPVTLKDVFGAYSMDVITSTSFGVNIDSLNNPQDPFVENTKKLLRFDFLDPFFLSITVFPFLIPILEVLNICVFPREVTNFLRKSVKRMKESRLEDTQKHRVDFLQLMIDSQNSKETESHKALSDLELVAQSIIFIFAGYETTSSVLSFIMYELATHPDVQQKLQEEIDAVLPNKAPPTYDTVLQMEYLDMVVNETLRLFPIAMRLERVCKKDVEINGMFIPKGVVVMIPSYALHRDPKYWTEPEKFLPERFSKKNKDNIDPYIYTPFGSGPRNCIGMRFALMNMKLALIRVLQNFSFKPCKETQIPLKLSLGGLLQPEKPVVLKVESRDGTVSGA
Sequence of Cytochrome P450 2C19 (Homo sapiens) (P33261 whole entry, looked up): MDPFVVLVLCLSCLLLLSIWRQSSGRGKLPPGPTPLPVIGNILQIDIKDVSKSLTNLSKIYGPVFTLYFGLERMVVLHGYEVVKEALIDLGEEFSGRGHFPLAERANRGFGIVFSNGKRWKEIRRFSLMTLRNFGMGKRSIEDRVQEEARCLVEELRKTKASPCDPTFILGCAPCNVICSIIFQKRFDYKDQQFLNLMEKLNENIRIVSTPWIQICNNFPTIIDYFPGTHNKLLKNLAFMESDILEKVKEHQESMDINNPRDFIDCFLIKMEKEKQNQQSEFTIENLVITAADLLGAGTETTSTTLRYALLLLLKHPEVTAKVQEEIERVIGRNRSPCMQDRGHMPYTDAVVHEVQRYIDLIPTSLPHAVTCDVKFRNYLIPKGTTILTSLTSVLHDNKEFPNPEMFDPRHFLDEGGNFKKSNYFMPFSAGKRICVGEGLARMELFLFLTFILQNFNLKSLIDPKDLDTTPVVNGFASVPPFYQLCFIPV
Sequence of Cytochrome P450 2C9 (Homo sapiens) (P11712 whole entry, looked up): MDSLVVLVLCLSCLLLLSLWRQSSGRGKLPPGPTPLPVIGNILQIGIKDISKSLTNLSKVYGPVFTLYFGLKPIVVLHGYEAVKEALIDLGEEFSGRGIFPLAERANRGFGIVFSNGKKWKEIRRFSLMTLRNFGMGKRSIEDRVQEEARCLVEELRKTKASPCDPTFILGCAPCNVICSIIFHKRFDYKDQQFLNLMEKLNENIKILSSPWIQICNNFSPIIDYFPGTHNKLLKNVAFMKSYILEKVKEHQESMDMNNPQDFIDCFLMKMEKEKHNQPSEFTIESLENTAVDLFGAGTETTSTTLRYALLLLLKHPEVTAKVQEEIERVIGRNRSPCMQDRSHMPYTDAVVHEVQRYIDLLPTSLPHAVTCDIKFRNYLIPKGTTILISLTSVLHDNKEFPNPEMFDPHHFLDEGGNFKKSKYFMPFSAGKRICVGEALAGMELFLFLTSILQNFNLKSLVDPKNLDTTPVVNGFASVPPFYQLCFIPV

For `COc1ccccc1CNc1cc(-c2cccc(NS(C)(=O)=O)c2)ncn1`, which Potency [1] is on record?
The Potency was greater than 11.4 µM.

What about the Potency [2] of the same compound?
Its Potency is 15.8 µM (active).

What about the activity change, negative = inhibition [3] of the same compound?
The activity change, negative = inhibition was -3.65%.

And the activity, negative = inhibition [4]?
The activity, negative = inhibition was -1.76%.

And the Potency [5]?
The Potency was greater than 46 µM.

What about the Potency [6] of the same compound?
Its Potency is greater than 46 µM.

And the Potency [7]?
The Potency was “inactive”.

And the Potency [8]?
Its Potency is “inactive”.

What about the activity change, negative = inhibition [9] of the same compound?
The activity change, negative = inhibition was 33% [at 2.29 µM].

And the Potency [10]?
Its Potency is “inactive”.

What about the Potency [11] of the same compound?
Its Potency is “inactive”.

What about the outcome [12] of the same compound?
The outcome was “inactive”.

What about the outcome [13] of the same compound?
The outcome was “inactive”.

With `O=C(Oc1ccccc1)N1CCC2(CCCN(c3ncccn3)C2)CC1` as the compound, how does the Potency [1] read?
The Potency was greater than 11.4 µM.

And the Potency [2]?
Its Potency is 10 µM (active).

What about the activity change, negative = inhibition [3] of the same compound?
Its activity change, negative = inhibition is -6.42%.

What about the activity, negative = inhibition [4] of the same compound?
Its activity, negative = inhibition is -23.6%.

And the Potency [6]?
The Potency was greater than 46 µM.

And the Potency [8]?
The Potency was “inactive”.

What about the outcome [13] of the same compound?
The outcome was “inactive”.

Which Potency [1] does the source give for `CCNc1ncc2ncc(=O)n(CCc3ccccc3)c2n1` here?
Its Potency is greater than 11.4 µM.

And the Potency [2]?
The Potency was 1 µM (active).

What about the activity change, negative = inhibition [3] of the same compound?
The activity change, negative = inhibition was 9.34%.

What about the activity, negative = inhibition [4] of the same compound?
The activity, negative = inhibition was -25.4%.

And the Potency [5]?
Its Potency is greater than 9.22 µM.

What about the Potency [6] of the same compound?
The Potency was greater than 46 µM.

What about the Potency [7] of the same compound?
The Potency was “inactive”.

What about the Potency [8] of the same compound?
Its Potency is “inactive”.

And the Potency [10]?
Its Potency is “inactive”.

And the Potency [14]?
Its Potency is 0.631 µM (active).

What about the outcome [13] of the same compound?
The outcome was “inactive”.

Which Potency [1] does the source give for `CN1CCN(c2ncc3nc(-c4ccc(Cl)cc4)c(=O)n(CCC#N)c3n2)CC1` here?
Its Potency is greater than 11.4 µM.

What about the Potency [2] of the same compound?
Its Potency is 15.8 µM (active).

And the activity change, negative = inhibition [3]?
The activity change, negative = inhibition was 214% [activator] (active).

What about the Potency [5] of the same compound?
Its Potency is greater than 9.22 µM.

What about the Potency [6] of the same compound?
The Potency was greater than 46 µM.

And the Potency [7]?
The Potency was “inactive”.

What about the Potency [8] of the same compound?
The Potency was “inactive”.

What about the Potency [14] of the same compound?
Its Potency is “inactive”.

And the outcome [13]?
Its outcome is “inactive”.

What does the source list for `O=C(c1cc(C(F)(F)F)cc(C(F)(F)F)c1)N1CCC2(CCCN(c3ccccn3)C2)CC1`?
Potency [1]: > 11.4 µM; activity change, negative = inhibition [15]: 10.7%; activity, negative = inhibition [4]: -14.7%; Potency [6]: > 46 µM; Potency [7]: inactive; Potency [8]: inactive; activation [16]: 2.81%; outcome [13]: inactive

Which Potency [1] does the source give for `O=C(c1cccc(F)c1)N1CCC2(CC1)CCN(c1ccccn1)CC2` here?
Its Potency is greater than 11.4 µM.

What about the activity change, negative = inhibition [15] of the same compound?
Its activity change, negative = inhibition is -6.05%.

What about the activity, negative = inhibition [4] of the same compound?
Its activity, negative = inhibition is -4.99%.

And the Potency [6]?
The Potency was greater than 46 µM.

What about the Potency [7] of the same compound?
Its Potency is “inactive”.

What about the Potency [8] of the same compound?
The Potency was “inactive”.

And the Potency [10]?
The Potency was 3.16 µM (active).

And the outcome [13]?
Its outcome is “inactive”.

With `O=C(Oc1ccccc1)N1CCC2(CC1)CCN(c1cccc(-c3ccccc3)c1)CC2` as the compound, how does the Potency [1] read?
Its Potency is greater than 11.4 µM.

And the Potency [2]?
The Potency was 12.6 µM (active).

What about the activity, negative = inhibition [4] of the same compound?
Its activity, negative = inhibition is -5.12%.

And the Potency [6]?
The Potency was greater than 46 µM.

And the Potency [7]?
Its Potency is “inactive”.

And the Potency [8]?
The Potency was “inactive”.

What about the Potency [17] of the same compound?
Its Potency is “inactive”.

What about the Potency [10] of the same compound?
Its Potency is 7.94 µM (active).

And the outcome [13]?
The outcome was “inactive”.

Which activity change, negative = inhibition [15] does the source give for `O=c1c(-c2ccc(Cl)cc2)nc2cnc(N3CCOCC3)nc2n1C1CC1` here?
The activity change, negative = inhibition was 6.61%.

And the Potency [2]?
The Potency was 1.26 µM (active).

And the activity change, negative = inhibition [3]?
Its activity change, negative = inhibition is -4.43%.

And the activity, negative = inhibition [4]?
Its activity, negative = inhibition is 26.7%.

What about the Potency [5] of the same compound?
Its Potency is greater than 9.22 µM.

What about the Potency [6] of the same compound?
Its Potency is greater than 46 µM.

What about the Potency [7] of the same compound?
Its Potency is “inactive”.

What about the Potency [8] of the same compound?
The Potency was “inactive”.

What about the outcome [13] of the same compound?
The outcome was “inactive”.

Which results are given for `CCNc1ncc2nc(-c3ccc(Cl)cc3)c(=O)n(-c3ccccc3)c2n1`?
Potency [1]: > 11.4 µM; Potency [2]: 1 µM (active); Potency [5]: > 9.22 µM; Potency [6]: > 46 µM; Potency [7]: inactive; outcome [13]: inactive
